From PubChem
Most compounds without a hit are left out; they make up all but 4.6% or so of the library.
Tau fibril FP – tau fibrillization inhibition (FP); hit rate 0.39% among 280,000; P10636; Potency, µM (series often up to 57.7 µM), most hits filed as inhibitors; K18 P301L tau heparin fibrillization, Alexa594 FP, 6 h; AID 1468; also: nearly all actives have a fitted effect of over 55% in size
Target sequence (P10636 561-689 P618L limits assumed): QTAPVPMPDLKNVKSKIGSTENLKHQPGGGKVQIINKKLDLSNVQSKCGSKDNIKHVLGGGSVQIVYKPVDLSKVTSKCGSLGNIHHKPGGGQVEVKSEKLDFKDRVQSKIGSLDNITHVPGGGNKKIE
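Human tau K18 […] P301L fragment, 15 uM unlabeled plus 0.24 uM Alexa 594-labeled tau (final), with compound and 20 uM heparin in 100 mM sodium acetate pH 7; 6 hr at 37 C, then Alexa 594 FP read.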
TRb-SRC2 inh – disrupts binding of human TR beta to SRC2; P10828; TRbeta-SRC2 peptide binding, fluorescence polarization; receptor liganded with 1 µM T3; Potency, µM (titrated, usually from 106 µM), hits mostly inhibitors; hit rate 0.065% among 280,000; AID 1469; also: nearly all actives have a fitted effect of over 50% in size
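Read-out is fluorescence polarization (555 nm excitation, 632 nm emission) of a Texas Red SRC2 coactivator peptide; loss of signal reflects blocked binding to human TRb ligand-binding domain in the presence of 1 uM T3.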
Tau fluor counter – counter-screen for tau fibril formation inhibitors | tau K18 P301L Alexa594 fluorescence, heparin fibrillization | Potency, µM (series often up to 57.7 µM) | hit rate 0.93% among 280,000 | AID 1463; also: nearly all actives have a fitted effect of over 55% in size
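Human K18 P301L tau (15 uM unlabeled plus 0.24 uM Alexa 594-labeled, final) in 100 mM sodium acetate pH 7 was mixed with compound and 20 uM heparin and incubated 6 hr at 37 C.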
Tau fibril ThT – inhibitors of human tau fibril formation, thioflavin T binding; recombinant tau K18 P301L (four-repeat tau fragment), heparin-induced fibrillization, ThT fluorescence; AID 1460; Potency, µM (doses to about 57.4 µM), hits mostly inhibitors; hit rate 2.1% among 270,000; P10636; also: nearly all actives have a fitted effect of over 55% in size
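Aggregation was driven by heparin (20 uM final) acting on recombinant tau […] bearing P301L in 100 mM sodium acetate pH 7; fibrils were detected with Thioflavin T.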
TR SRC2 fluor cs – counter-screen for TRb-SRC2 inhibitors: fluorescence interference; TRb/SRC2 Texas Red total fluorescence interference; Potency, µM (doses to about 106 µM); hit rate 0.29% among 280,000; AID 1479; active = well fitted curve in either direction with a large enough effect; inconclusive = small, poorly fitted or top-dose-only effect
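Flags fluorescent or light-absorbing compounds by total fluorescence, S + 2P, at 555 nm excitation and 632 nm emission. Mixture: 20 nM Texas Red SRC2 peptide, 0.6 uM human TRb LBD, 1 uM T3, 5% DMSO; compound exposure 5 h at ambient temperature.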
PNC inhibitor – perinucleolar compartment assembly inhibition. PC3M PTB-GFP, PNC prevalence imaging, 16 h; hits give low values. activity change (PNC), negative = inhibition, % at 10 µM. hit rate 3.1% among 140,000;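 active = readout at or below -70, meaning at least 70% loss of cells showing the perinucleolar compartment, a nuclear body marking cancer cells; inconclusive = readout between -30 and a set limit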
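Read-out is percentage of cells bearing a perinucleolar compartment, from automated 20x imaging of fixed, Hoechst-stained PC3M PTB-GFP cells. Cells were seeded 4 h, then exposed 16 h to compound (23 nl of library stock) in duplicate plates.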
A number is an active result; [ ] = remark or other dose. Unless noted, calls follow the shape of the dose curve; as a rule, active = well fitted curve in the direction sought with a large enough effect; inconclusive = small, poorly fitted or top-dose-only effect, or another doubt; inactive = no such curve, though single readings can be large; an effect the other way counts as inactive or inconclusive.

Screening CCN(CC)S(=O)(=O)c1cc([N+](=O)[O-])ccc1NNC(=O)Nc1ccc(Cl)c(Cl)c1 returned Tau fibril FP inconclusive, TRb-SRC2 inh inactive, Tau fluor counter 7.1µM[quencher], Tau fibril ThT inactive, TR SRC2 fluor cs inactive and PNC inhibitor inactive.
CCOc1ccc2cc(C#N)c(SCC(=O)N3CCC(C)CC3)nc2c1 was read as Tau fibril FP inconclusive, TRb-SRC2 inh inactive, Tau fluor counter inactive, Tau fibril ThT inactive, TR SRC2 fluor cs inactive and PNC inhibitor inactive.
`c1ccc2nc(-c3ccc4c(c3)OCO4)ccc2c1` gave Tau fibril FP inactive, TRb-SRC2 inh inactive, Tau fluor counter inactive, Tau fibril ThT inconclusive and TR SRC2 fluor cs inactive.
`CN1C(=S)SC(N2OC3C(=O)N(c4ccccc4)C(=O)C3C2c2ccccc2)C1(C)C` (stereo not given) gave Tau fibril FP inactive, TRb-SRC2 inh inactive, Tau fluor counter inactive, Tau fibril ThT inactive, TR SRC2 fluor cs inactive and PNC inhibitor inactive.
For C(=N\c1c(-c2ccccc2)nc2n1CCS2)/c1ccccc1 the results were Tau fibril FP inconclusive, TRb-SRC2 inh inactive, Tau fluor counter inconclusive, Tau fibril ThT 22µM, TR SRC2 fluor cs inactive and PNC inhibitor inactive.
COc1ccc(CNc2nc(NCc3ccc(OC)cc3)c3ncn(C4CCCCC4)c3n2)cc1 was read as TRb-SRC2 inh inactive and TR SRC2 fluor cs inactive.
`CC1CCCC(C)N1C(=O)c1cc2ncc(CCCl)cn2n1` (stereo not given) gave Tau fibril FP inactive, TRb-SRC2 inh inactive, Tau fluor counter inactive, Tau fibril ThT inactive, TR SRC2 fluor cs inactive and PNC inhibitor -84.
Screening CCOc1ccccc1N1CSC2=C(C#N)C(c3c(OC)ccc4ccccc34)CC(=O)N2C1 (stereo not given) returned Tau fibril FP 10µM, TRb-SRC2 inh inconclusive, Tau fluor counter inconclusive, Tau fibril ThT 4µM, TR SRC2 fluor cs inactive and PNC inhibitor -106.
`O=C(Nc1cccc(Cl)c1)Nc1ccccc1-n1ccnc1` gave Tau fibril FP inactive, TRb-SRC2 inh inactive, Tau fluor counter inactive, Tau fibril ThT inactive and TR SRC2 fluor cs inactive.
CCSC1=NC2(CCCCC2)Nc2sc3c(c21)CCCC3 was read as Tau fibril FP inconclusive, TRb-SRC2 inh inactive, Tau fluor counter inconclusive, Tau fibril ThT 28µM, TR SRC2 fluor cs inactive and PNC inhibitor inconclusive.
`c1ccc(Cn2nnc(-c3ccccc3)n2)cc1` gave Tau fibril FP inactive, TRb-SRC2 inh inactive, Tau fluor counter inactive, Tau fibril ThT inactive, TR SRC2 fluor cs inactive and PNC inhibitor -100.
Screening Cc1[nH]nc2c1C(c1ccccc1F)NC2=O (stereo not given) returned Tau fibril FP inactive, TRb-SRC2 inh inactive, Tau fluor counter inactive, Tau fibril ThT inactive, TR SRC2 fluor cs inactive and PNC inhibitor -103.
`CCN(CC)CC(=O)N1c2ccccc2Sc2ccc(Cl)cc21` gave Tau fibril FP inactive, TRb-SRC2 inh inactive, Tau fluor counter inactive, Tau fibril ThT inactive, TR SRC2 fluor cs inactive and PNC inhibitor -100.
`O=C(Nc1ncc([N+](=O)[O-])s1)c1cccc([N+](=O)[O-])c1` gave Tau fibril FP inactive, TRb-SRC2 inh inactive, Tau fluor counter inactive, Tau fibril ThT 18µM and TR SRC2 fluor cs inconclusive.
COC(=O)c1cc(C)nc(Sc2ccccc2N)n1 was read as Tau fibril FP inconclusive, TRb-SRC2 inh inactive, Tau fluor counter inconclusive, Tau fibril ThT 28µM and TR SRC2 fluor cs inactive.
For CC(C)N1CCc2c(sc(NC(=O)c3ccc(S(=O)(=O)N4CCOCC4)cc3)c2C#N)C1 the results were Tau fibril FP inactive, TRb-SRC2 inh inactive, Tau fluor counter inactive, Tau fibril ThT inactive, TR SRC2 fluor cs inactive and PNC inhibitor inactive.
For O=c1cc(-c2ccc(Cl)cc2)[nH][nH]1 the results were Tau fibril FP inconclusive, TRb-SRC2 inh inconclusive, Tau fluor counter inactive, Tau fibril ThT inconclusive, TR SRC2 fluor cs inactive and PNC inhibitor inactive.
`COc1cc2c(cc1OC)C(C(=O)Nc1cccc(C)n1)C(c1cccnc1)N(C)C2=O` (stereo not given) gave Tau fibril FP inactive, TRb-SRC2 inh inactive, Tau fluor counter inactive, Tau fibril ThT inactive, TR SRC2 fluor cs inactive and PNC inhibitor inactive.
